These results are taken from PubChem BioAssay AID651642 (Sanford-Burnham Center for Chemical Genomics, 2012).

Calls of active or inactive are those of the source.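 Rule for the calls: active = average half-effect concentration of 10 µM or less in every one of the four cell panels; inactive = the rest.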

In the test the test system is H9c2. The experiment in a line: protection of cardiomyocytes from stress damage, SAR follow-up, cell-based, panel, H9c2 and HL-1, H2O2, 2-deoxyglucose, ATP luminescence (AID 651642). The settings on record: H9c2/HL-1 cardiomyocyte H2O2 oxidative damage, mean of runs, with H2O2.
In the case of `COc1cc(-c2cc(C(=O)Nc3cccc(C(C)=O)c3)c3cc(Br)ccc3n2)cc(OC)c1OC`, the molecule was called inactive.
Under `CCOC(=O)c1cccc(NC(=O)c2cc(-c3cc(OC)c(OC)c(OC)c3)nc3ccccc23)c1` stands “inactive”; under `COc1cc(-c2cc(C(=O)Nc3cccc(C(C)=O)c3)c3cccc(Cl)c3n2)cc(OC)c1OC`, “inactive”; under `CCOC(=O)c1cccc(NC(=O)c2cc(-c3cc(OC)c(OC)c(OC)c3)nc3ccc(Br)cc23)c1`, “inactive”.
Under `COc1cc(-c2cc(C(=O)Nc3cccc(C(=O)N(C)C)c3)c3ccccc3n2)cc(OC)c1OC` stands “inactive”; under `COc1cc(-c2cc(C(=O)Nc3cccc(-c4nn[nH]n4)c3)c3ccccc3n2)cc(OC)c1OC`, “inactive”; under `COc1cc(-c2cc(C(=O)Nc3cccc(C(=O)N4CCOCC4)c3)c3ccccc3n2)cc(OC)c1OC`, “active”.
For `COc1ccc2c(c1OC)C(=O)N1c3ccccc3C(=O)N(Cc3ccccc3)C21` (configuration not stated) the value was “inactive”; for `COc1ccc2c(c1OC)C(=O)N1c3ccccc3C(=O)N(Cc3ccc(F)cc3)C21` (configuration not stated), “inactive”; for `COc1cc(-c2cc(C(=O)Nc3cccc(C(C)=O)c3)c3ccccc3n2)cc(OC)c1OC`, “inactive”.
`CCOC(=O)c1cccc(NC(=O)c2cc(-c3cc(OC)c(OC)c(OC)c3)nc3ccc(Cl)cc23)c1`: the result was inactive.
For `COc1ccc2nc(-c3cc(OC)c(OC)c(OC)c3)cc(C(=O)Nc3cccc(C(C)=O)c3)c2c1`, the call was inactive.
Consider `CCOC(=O)c1cccc(NC(=O)CNC(=O)c2cc(-c3cc(OC)c(OC)c(OC)c3)nc3ccc(F)cc23)c1`, for which the result was active.
Under `COc1cc(-c2cc(C(=O)NCC(=O)Nc3ccc(C(C)=O)cc3)c3cc(F)ccc3n2)cc(OC)c1OC` stands “inactive”; under `COc1cc(-c2cc(C(=O)Nc3cccc(C#N)c3)c3ccccc3n2)cc(OC)c1OC`, “inactive”; under `COc1cc(-c2cc(C(=O)Nc3cccc(C(C)=O)c3)c3ccc(Cl)cc3n2)cc(OC)c1OC`, “inactive”.
Under `COc1cc(-c2cc(C(=O)NCC(=O)Nc3cccc(C(C)=O)c3)c3ccccc3n2)cc(OC)c1OC` stands “active”; under `COc1ccc2c(c1OC)C(=O)N1c3ccccc3C(=O)N(Cc3ccccc3Cl)C21` (configuration not stated), “inactive”.
Under `COc1ccc2c(c1OC)C(=O)N1c3ccccc3C(=O)N(Cc3ccccc3Br)C21` (configuration not stated) stands “inactive”.
For the molecule `COc1ccc2c(c1OC)C(=O)N1c3ccccc3C(=O)N(Cc3ccccc3F)C21` (configuration not stated), the molecule was classed as inactive.
For `COc1cc(-c2cc(C(=O)NCC(=O)Nc3cccc(C(C)=O)c3)c3cc(Br)ccc3n2)cc(OC)c1OC` the value was “active”.
For `CCOC(=O)c1cccc(NC(=O)CNC(=O)c2cc(-c3cc(OC)c(OC)c(OC)c3)nc3ccc(Br)cc23)c1` the value was “active”; for `COc1cc(-c2cc(C(=O)NCC(=O)Nc3cccc(C(C)=O)c3)c3cc(F)ccc3n2)cc(OC)c1OC`, “active”.
As to `COc1ccc2c(c1OC)C(=O)N1c3ccccc3C(=O)N(Cc3ccc(C)cc3)C21` (configuration not stated), the call was inactive.
Turning to `COc1ccc2nc(-c3cc(OC)c(OC)c(OC)c3)cc(C(=O)NCC(=O)Nc3cccc(C(C)=O)c3)c2c1`, the result was inactive.
Take `CCOC(=O)c1ccccc1NC(=O)c1cc(-c2cc(OC)c(OC)c(OC)c2)nc2ccccc12`: the molecule was called inactive.
Under `COc1cc(-c2cc(C(=O)NCC(=O)Nc3ccc(C(C)=O)cc3)c3ccccc3n2)cc(OC)c1OC` stands “inactive”.
As to `COc1ccc2c(c1OC)C(=O)N1c3ccccc3C(=O)N(Cc3ccccc3C)C21` (configuration not stated), the molecule was classed as inactive.
For `COC(=O)CNC(=O)c1cccc(NC(=O)c2cc(-c3cc(OC)c(OC)c(OC)c3)nc3ccccc23)c1` the value was “inactive”; for `COc1ccc2nc(-c3cc(OC)c(OC)c(OC)c3)cc(C(=O)NCC(=O)Nc3ccc(C(C)=O)cc3)c2c1`, “active”; for `COc1cccc(CNC(=O)CNC(=O)c2cc(-c3cc(OC)c(OC)c(OC)c3)nc3ccccc23)c1`, “active”.
For `COc1cc(-c2cc(C(=O)NCC(=O)Nc3ccc(C(C)=O)cc3)c3cc(C)ccc3n2)cc(OC)c1OC` the value was “active”.
